Measurements reported in the supplement of paper PMC11732987, “Enantioselective OTUD7B fragment discovery through chemoproteomics screening and high-throughput optimisation” (Communications Chemistry, 2025).

Experiments:
Assay in all cases: log2 ratio of Biotin-Ahx-Ub-VS probe labelling (fragment/DMSO); higher = less target engagement (more negative = stronger competition), active = hit call of the paper (q ≤ 0.05, log2 ratio ≤ -1)
Settings in all cases: compound concentration: 200 uM; treatment time: 3 h
USP19 = target: T1, USP19 (UniProt O94966)
T1 sequence (whole entry): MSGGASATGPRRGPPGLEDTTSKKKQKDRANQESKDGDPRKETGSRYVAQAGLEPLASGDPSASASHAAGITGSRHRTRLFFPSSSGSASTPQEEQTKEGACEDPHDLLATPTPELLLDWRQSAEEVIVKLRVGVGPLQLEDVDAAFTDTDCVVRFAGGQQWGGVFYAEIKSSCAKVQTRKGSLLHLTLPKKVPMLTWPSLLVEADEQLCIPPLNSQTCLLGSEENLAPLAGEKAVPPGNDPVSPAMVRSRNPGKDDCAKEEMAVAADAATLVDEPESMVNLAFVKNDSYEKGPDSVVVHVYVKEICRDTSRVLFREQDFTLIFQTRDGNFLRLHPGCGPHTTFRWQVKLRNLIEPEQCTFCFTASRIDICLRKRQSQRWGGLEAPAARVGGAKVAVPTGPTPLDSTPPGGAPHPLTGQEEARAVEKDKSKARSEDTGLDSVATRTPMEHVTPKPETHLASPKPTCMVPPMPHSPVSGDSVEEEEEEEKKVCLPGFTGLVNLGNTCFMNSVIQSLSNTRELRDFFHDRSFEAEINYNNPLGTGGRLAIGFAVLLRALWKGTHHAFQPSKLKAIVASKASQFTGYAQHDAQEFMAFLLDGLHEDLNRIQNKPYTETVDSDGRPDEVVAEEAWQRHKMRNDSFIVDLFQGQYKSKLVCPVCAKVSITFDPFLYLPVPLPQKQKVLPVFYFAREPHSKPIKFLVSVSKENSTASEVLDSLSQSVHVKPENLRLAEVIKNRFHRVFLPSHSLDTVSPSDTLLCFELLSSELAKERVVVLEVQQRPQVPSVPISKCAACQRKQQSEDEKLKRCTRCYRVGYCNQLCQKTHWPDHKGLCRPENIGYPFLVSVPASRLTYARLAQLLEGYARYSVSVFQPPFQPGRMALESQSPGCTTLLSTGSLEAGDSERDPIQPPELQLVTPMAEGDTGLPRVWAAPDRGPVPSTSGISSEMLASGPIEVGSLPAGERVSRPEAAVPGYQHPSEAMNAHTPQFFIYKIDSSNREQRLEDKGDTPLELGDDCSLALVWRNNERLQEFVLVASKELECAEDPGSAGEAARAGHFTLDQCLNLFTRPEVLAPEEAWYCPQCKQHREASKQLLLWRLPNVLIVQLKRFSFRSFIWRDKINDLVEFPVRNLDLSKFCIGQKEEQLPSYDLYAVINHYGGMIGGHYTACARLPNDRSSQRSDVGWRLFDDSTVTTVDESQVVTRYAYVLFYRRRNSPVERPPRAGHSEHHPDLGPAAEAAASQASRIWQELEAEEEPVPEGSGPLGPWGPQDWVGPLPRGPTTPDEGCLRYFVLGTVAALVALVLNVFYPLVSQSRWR
Outline: (§1)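 Labelled DUBs from HEK293T lysate were NeutrAvidin-enriched, digested with LysC and trypsin, and run by diaPASEF LC-MS/MS. Before that, each 495 µg sample in Tris/CHAPS/IGEPAL buffer with protease inhibitors was treated in triplicate with fragment at 200 µM or vehicle for 3 h, then with Biotin-Ahx-Ub-VS at 0.5 µM final for 1 h. Values are average log2 ratios of fragment over vehicle by unpaired t-test, based on global-median-normalised Spectronaut label-free quantities from proteins with ≥2 unique peptides.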

USP22 = target: T2, USP22 (UniProt Q9UPT9)
T2 sequence (whole entry): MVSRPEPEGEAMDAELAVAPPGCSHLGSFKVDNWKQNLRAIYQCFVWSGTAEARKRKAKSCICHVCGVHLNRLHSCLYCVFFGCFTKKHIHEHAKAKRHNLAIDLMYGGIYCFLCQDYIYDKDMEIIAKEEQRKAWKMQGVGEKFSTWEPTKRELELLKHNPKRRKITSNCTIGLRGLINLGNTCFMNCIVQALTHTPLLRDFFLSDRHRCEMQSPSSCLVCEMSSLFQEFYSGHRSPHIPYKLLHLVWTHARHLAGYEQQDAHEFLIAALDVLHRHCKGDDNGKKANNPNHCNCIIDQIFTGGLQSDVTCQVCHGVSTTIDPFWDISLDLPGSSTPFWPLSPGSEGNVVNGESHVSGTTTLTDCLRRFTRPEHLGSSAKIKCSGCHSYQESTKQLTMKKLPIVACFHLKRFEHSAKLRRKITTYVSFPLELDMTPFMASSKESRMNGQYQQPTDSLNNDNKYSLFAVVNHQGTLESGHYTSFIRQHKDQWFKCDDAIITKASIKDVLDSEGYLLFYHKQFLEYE
Outline: as §1

USP24 = USP24 (UniProt Q9UPU5)
Sequence of USP24 (Q9UPU5 whole entry): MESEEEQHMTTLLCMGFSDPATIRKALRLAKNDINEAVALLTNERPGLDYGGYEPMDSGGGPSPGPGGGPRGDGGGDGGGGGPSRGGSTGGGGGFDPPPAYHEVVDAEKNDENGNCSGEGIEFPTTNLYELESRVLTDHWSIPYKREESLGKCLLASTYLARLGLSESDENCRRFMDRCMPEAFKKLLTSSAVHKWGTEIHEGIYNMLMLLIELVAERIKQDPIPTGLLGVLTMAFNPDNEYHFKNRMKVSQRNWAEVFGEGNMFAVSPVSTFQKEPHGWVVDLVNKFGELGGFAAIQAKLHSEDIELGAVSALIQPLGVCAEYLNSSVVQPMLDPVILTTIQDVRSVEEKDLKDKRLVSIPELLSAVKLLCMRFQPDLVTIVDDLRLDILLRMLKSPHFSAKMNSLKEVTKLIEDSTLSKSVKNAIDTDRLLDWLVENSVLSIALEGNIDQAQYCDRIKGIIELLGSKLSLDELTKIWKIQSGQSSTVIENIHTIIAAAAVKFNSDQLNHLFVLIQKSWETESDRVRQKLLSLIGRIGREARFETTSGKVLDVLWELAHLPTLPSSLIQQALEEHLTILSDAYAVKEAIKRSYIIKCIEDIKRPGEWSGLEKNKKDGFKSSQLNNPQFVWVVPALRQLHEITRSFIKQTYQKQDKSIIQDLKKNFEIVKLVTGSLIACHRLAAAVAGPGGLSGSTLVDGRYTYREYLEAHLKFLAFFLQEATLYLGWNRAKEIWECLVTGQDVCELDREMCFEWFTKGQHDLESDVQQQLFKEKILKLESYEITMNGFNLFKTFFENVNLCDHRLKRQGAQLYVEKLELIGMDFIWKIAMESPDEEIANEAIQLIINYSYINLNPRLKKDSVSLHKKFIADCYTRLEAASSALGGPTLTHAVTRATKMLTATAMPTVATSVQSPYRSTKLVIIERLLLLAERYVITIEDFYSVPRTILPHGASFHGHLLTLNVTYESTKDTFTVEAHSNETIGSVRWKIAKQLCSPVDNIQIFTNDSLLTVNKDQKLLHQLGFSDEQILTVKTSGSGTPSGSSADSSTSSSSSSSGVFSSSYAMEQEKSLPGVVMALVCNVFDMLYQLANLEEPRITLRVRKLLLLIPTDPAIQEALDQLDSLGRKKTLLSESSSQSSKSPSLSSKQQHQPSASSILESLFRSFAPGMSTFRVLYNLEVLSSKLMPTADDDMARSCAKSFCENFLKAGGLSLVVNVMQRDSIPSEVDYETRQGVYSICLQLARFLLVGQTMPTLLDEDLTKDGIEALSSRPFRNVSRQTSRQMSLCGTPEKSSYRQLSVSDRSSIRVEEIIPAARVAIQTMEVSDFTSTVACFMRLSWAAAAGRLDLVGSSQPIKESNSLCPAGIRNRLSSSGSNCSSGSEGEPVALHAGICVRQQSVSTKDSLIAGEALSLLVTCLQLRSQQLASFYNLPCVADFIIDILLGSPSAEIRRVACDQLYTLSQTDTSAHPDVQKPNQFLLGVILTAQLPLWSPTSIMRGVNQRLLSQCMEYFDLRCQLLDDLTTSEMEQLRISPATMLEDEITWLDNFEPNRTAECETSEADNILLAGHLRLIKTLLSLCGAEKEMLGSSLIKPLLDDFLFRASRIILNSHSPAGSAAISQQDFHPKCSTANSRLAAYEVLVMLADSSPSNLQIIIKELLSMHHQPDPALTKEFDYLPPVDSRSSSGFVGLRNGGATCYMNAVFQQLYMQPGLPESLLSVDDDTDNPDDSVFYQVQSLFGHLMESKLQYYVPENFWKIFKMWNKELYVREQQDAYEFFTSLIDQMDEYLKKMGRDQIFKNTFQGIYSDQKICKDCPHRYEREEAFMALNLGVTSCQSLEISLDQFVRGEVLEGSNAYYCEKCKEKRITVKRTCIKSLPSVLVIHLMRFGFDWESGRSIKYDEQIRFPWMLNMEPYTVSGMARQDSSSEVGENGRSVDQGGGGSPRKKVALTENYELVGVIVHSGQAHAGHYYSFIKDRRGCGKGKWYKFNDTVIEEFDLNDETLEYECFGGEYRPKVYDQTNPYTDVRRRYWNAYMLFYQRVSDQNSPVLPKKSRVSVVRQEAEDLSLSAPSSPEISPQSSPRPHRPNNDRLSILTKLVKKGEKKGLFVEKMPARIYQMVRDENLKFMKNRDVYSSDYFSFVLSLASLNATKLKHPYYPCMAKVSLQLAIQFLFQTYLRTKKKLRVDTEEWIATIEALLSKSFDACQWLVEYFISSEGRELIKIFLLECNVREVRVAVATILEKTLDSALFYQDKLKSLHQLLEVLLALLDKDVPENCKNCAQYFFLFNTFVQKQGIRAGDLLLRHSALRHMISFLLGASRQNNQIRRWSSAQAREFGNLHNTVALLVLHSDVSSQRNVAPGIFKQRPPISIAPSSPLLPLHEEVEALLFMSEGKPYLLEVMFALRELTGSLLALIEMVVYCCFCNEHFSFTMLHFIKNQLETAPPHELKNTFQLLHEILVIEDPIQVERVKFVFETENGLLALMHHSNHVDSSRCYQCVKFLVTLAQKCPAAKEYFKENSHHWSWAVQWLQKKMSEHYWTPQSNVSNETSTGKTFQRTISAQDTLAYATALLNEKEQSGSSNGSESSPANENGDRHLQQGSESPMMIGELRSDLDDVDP
Outline: as §1

USP25 = target: T3, USP25 (UniProt Q9UHP3)
T3 sequence (whole entry): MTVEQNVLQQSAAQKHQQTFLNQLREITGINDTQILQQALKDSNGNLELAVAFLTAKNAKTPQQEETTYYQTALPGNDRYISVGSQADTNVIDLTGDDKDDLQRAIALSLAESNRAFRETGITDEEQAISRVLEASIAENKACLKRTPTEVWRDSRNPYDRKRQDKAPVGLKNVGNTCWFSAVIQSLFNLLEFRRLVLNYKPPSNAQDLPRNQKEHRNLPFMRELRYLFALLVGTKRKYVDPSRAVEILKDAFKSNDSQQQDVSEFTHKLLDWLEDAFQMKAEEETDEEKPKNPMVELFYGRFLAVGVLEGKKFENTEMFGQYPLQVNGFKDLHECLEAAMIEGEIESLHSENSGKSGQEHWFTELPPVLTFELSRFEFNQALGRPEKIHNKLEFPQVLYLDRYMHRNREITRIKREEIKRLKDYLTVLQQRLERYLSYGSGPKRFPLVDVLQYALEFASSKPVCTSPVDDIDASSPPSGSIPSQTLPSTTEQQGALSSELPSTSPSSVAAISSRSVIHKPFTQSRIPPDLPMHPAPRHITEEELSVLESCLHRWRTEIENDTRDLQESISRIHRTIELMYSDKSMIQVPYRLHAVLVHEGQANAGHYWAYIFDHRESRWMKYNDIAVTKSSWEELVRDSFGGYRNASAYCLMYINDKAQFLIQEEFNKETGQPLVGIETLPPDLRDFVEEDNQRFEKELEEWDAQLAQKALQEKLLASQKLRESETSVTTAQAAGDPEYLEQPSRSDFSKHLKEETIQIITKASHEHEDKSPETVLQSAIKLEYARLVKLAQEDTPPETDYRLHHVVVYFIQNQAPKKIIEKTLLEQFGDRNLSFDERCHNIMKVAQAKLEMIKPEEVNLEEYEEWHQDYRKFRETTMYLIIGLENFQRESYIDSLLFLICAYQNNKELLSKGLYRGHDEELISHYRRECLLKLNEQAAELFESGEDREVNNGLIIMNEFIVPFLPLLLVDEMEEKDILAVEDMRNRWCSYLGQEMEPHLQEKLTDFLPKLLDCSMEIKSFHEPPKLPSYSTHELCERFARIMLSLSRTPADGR
Outline: as §1

USP28 = target: T4, USP28 (UniProt Q96RU2)
T4 sequence (whole entry): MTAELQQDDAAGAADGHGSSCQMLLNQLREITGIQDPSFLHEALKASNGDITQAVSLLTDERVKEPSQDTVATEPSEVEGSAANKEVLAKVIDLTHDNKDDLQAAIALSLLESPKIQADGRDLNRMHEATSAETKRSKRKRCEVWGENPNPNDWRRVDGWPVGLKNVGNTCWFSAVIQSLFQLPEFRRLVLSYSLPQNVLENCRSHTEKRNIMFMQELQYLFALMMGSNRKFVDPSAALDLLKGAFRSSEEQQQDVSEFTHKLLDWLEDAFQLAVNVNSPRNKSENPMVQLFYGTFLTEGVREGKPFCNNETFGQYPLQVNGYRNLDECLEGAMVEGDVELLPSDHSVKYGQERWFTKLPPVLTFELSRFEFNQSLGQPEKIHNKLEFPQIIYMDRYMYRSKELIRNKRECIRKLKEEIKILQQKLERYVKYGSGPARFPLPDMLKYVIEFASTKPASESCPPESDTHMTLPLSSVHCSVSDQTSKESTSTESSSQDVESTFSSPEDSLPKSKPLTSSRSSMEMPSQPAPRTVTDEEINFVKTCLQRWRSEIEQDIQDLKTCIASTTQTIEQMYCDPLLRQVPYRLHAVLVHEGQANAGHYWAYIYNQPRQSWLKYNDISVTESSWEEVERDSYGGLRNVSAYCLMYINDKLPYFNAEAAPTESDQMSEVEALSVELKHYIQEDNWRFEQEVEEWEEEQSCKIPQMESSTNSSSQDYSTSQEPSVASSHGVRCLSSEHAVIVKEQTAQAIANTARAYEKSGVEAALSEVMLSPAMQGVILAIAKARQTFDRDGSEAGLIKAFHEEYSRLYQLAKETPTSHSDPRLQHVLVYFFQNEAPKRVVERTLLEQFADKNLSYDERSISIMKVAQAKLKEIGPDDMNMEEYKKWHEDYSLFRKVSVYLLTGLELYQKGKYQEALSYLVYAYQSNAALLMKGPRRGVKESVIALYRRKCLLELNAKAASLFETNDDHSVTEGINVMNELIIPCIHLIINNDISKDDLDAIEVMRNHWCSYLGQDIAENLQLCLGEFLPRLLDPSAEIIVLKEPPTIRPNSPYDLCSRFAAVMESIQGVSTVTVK
Outline: as §1

Measured: log2 ratio of Biotin-Ahx-Ub-VS probe labelling

O=C(CCl)N1CCN2C(=O)CCC2C1 (stereo not given)
inactive: USP19 0.0407 | USP22 -0.0658 | USP24 0.14 | USP25 -0.508 | USP28 -0.38
